The values below come from PubChem BioAssay AID1672 (Johns Hopkins Ion Channel Center, 2009).

Among all 310,000 compounds or so, about 2,600 (0.84%) were called active.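 Rule for the calls: active = fluorescence ratio B-score at or below minus 3 SD of library scores, with starting-brightness B-score within 2 SD (cut at about -4.2 in these data); inactive = the rest.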 Only a selection was taken, and actives are over-represented in it overall.

In the assay the target is Inward rectifier potassium channel 2 (Mus musculus) (UniProt P35561). As to the kind of experiment: blocks the mouse Kir2.1 inward-rectifier potassium channel (AID 1672).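 Note: channel flux triggered by added potassium and thallium sulfate stimulus; B-score of peak minus minimum fluorescence over baseline after thallium stimulus; more negative B-score means stronger Kir2.1 block with less thallium influx.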 The conditions noted are these: HEK293-Kir2.1, FluxOR thallium flux fluorescence; at 10 µM; active compounds read low.
Inward rectifier potassium channel 2 (Mus musculus), sequence (P35561 whole entry, looked up): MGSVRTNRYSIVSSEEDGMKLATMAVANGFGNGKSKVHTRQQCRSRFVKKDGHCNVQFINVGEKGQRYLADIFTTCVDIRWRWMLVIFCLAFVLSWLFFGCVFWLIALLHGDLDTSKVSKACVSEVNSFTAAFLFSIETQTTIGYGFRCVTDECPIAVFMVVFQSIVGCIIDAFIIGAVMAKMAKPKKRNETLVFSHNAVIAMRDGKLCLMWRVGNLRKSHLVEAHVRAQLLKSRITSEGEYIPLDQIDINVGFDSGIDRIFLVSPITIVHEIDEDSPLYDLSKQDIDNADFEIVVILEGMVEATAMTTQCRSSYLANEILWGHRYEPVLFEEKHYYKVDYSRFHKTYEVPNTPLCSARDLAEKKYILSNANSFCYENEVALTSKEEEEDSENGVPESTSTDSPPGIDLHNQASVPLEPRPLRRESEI
With `O=C(COc1coc(CN2CCN(c3ccccc3)CC2)cc1=O)Nc1ccccc1F`, the B-score was -0.62 (inactive).

With `CN(c1ccccc1)S(=O)(=O)c1ccc(NC(=O)COc2ccccc2)cc1`, the B-score was -1 (inactive).

`CC(C)(C)c1cc2cccnc2n1Cc1cccc(F)c1`: the B-score is -5.77 (active).

Regarding `COc1ccc(Nc2ncnc3sc(-c4ccccc4)cc23)c(OC)c1`, the B-score was 0 (inactive).

Turning to `O=C(Nc1cn(-c2ccccc2)nc1-c1ccccc1)c1ccccc1`, the B-score was 0 (inactive).

Regarding `Cc1nnc(SCC(=O)N2CCN(c3ccccc3)CC2)n1-c1ccccc1`, the B-score is 0.71 (inactive).

As for `C#CCNC(=O)[C@H](Cc1ccc(C(=O)c2ccccc2)cc1)NC(=O)OC(C)(C)C`, the B-score was -2.31 (inactive).

As for `CCCNC(=O)CSc1nc(Cc2ccccc2)nc2ccccc12`, the B-score was -5.07 (active).

As for `O=C(NCc1ccncc1)c1ccc(NS(=O)(=O)c2cccc([N+](=O)[O-])c2)cc1`, the B-score is 0.45 (inactive).

Take `CCOc1ccc(S(=O)(=O)Nc2cccc(C(=O)NCC3(N4CCCCC4)CCCCC3)c2)cc1`: the B-score is -0.12 (inactive).

For `CN(c1ccc(OCC(=O)O)cc1)S(=O)(=O)c1ccc2ccccc2c1`, the B-score was -1.8 (inactive).

As for `COC(=O)c1ccc(NS(=O)(=O)c2cc3c4c(c2)C(C)C(=O)N4CCC3)cc1` (stereo not drawn), the B-score is -0.99 (inactive).

Consider `COc1ccc(CN2CCC(c3nc4ccc(Cl)cc4[nH]3)CC2)cc1`, for which the B-score is -7.29 (active).

`O=C(Nc1ncccc1O)c1ccc(S(=O)(=O)N2CCCC2)cc1`: the B-score is -0.16 (inactive).

`Cc1ccc(Nc2c3c(nc4ccccc24)CCC3)cc1`: the B-score is -15.2 (active).

`CCn1c(COc2cccc(OC)c2)nnc1SCC(=O)N1CCOCC1`: the B-score was 0.86 (inactive).

As to `COc1ccccc1NS(=O)(=O)c1ccc(C)c(C(=O)NCC(c2ccco2)N(C)C)c1` (stereo not drawn), the B-score was -0.98 (inactive).

Regarding `CCn1cc(CN2CCC(C(=O)Nc3cccc(-c4cccc(Cl)c4)c3)CC2)cn1`, the B-score was -6.62 (active).

Turning to `CCC(C)N(C(=O)COC(=O)c1nc(Cl)ccc1Cl)C1CCS(=O)(=O)C1` (stereo not drawn), the B-score was -0.16 (inactive).

Consider `Cc1ccc(C)c(OCCC(=O)OCC(=O)NC(=O)NCc2ccccc2)c1`, for which the B-score was -1.35 (inactive).

For `CN1CCN(CCCCOc2cccc3ccccc23)CC1`, the B-score is -1.84 (inactive).

Regarding `COc1ccc(F)cc1S(=O)(=O)NCC(c1ccc2c(c1)OCO2)N1CCN(C)CC1` (stereo not drawn), the B-score is -0.39 (inactive).

As for `CC1(C)C/C(=N/Nc2ccc([N+](=O)[O-])cc2[N+](=O)[O-])C(C)(C)O1`, the B-score is -0.99 (inactive).

Turning to `COc1ccccc1C(=O)Nc1ccccc1C(=O)Nc1ccccc1`, the B-score is 1.53 (inactive).

Turning to `COc1cccc(C(=O)NCCS(=O)(=O)NCC2CCCO2)c1` (stereo not drawn), the B-score is 2.76 (inactive).

With `COc1cc(/C=N/NC(=O)c2cc(-c3ccccc3C)nc3ccccc23)cc(OC)c1O`, the B-score was 0.05 (inactive).

Consider `COc1ccccc1S(=O)(=O)c1c(C)cc(C)[nH]c1=O`, for which the B-score is -1.21 (inactive).

As to `COc1ccc(CCN=C2SCC(=O)N2C)cc1OC`, the B-score was 0.11 (inactive).

Turning to `C(=C\c1ccccc1)/CSc1nnc(-c2cccnc2)n1Cc1ccco1`, the B-score is -6.26 (active).

On to `CCNC(=S)NNC(=O)C1CCN(Cc2ccccc2)CC1`, for which the B-score was -0.93 (inactive).

With `O=C(CCCN1CCc2[nH]c3ccc(F)cc3c2C1)c1ccc(F)cc1`, the B-score is -7.87 (active).

On to `CC(=O)OC(C(=O)NC1CCCCC1)c1ccccc1` (stereo not drawn), for which the B-score was -0.67 (inactive).

On to `CC12CCC(=O)N1C(C(=O)Nc1ccc(F)c(F)c1F)CS2` (stereo not drawn), for which the B-score is 1.46 (inactive).

Consider `CCCOc1ccc(C2c3c(oc4cc(C)c(C)cc4c3=O)C(=O)N2CCCN2CCOCC2)cc1` (stereo not drawn), for which the B-score was 0.6 (inactive).

As for `CCC(C)N(C(=O)CSc1ncnc2c1cnn2-c1ccccc1)C1CCS(=O)(=O)C1` (stereo not drawn), the B-score is 0.08 (inactive).

`CCOc1ccc(C(C)=O)cc1COC(=O)CN1C(=O)NC2(CCCC2)C1=O`: the B-score was -1.53 (inactive).

Regarding `O=S(=O)(NCCCc1ccccc1)c1ccc(Br)cc1`, the B-score is -0.26 (inactive).

As for `COc1ccc(CCN=C2SCC(=O)N2Cc2ccccc2)cc1OC`, the B-score was -8.95 (active).

In the case of `Cc1cc(C)nc(SCc2nnc(SCC(=O)OC3CCCCC3)o2)n1`, the B-score was -6.39 (active).

Take `Cc1cc(Nc2ccc(Br)cc2)nc2ccccc12`: the B-score was -0.01 (inactive).

`CCCCCCCCCCOC(=O)Cn1c(COc2cccc(OC)c2)[n+](C)c2ccccc21`: the B-score is -8.13 (active).

`Cc1ccc(CN2CCN(c3ccccc3Cl)CC2)o1`: the B-score is -1.98 (inactive).

Regarding `Cc1ccc(C)c(-c2nnc(NC(=O)CS(=O)(=O)c3ccccc3)o2)c1`, the B-score is 1.4 (inactive).

With `COc1cccc(CNC(=O)C(=O)NCCC2CCCCN2S(=O)(=O)c2ccc(C)cc2)c1` (stereo not drawn), the B-score is -0.02 (inactive).

As to `Cc1ccc2nc(NC(=O)CSc3nc(=O)n(CCCN(C)C)c4c3CCC4)sc2c1`, the B-score is -4.83 (active).

Consider `O=C(CSc1nc2ccccc2c(=O)n1CCCO)N1CCc2ccccc21`, for which the B-score was 0.73 (inactive).

With `Cc1ccc2c(C)c(C(=O)N3CCN(c4ccncc4)CC3)oc2c1C`, the B-score was -0.57 (inactive).

Consider `COC(=O)c1ccc(NC(=O)c2ccccc2NS(=O)(=O)c2ccccc2)cc1`, for which the B-score is -0.07 (inactive).

Turning to `Cc1ccc(SCCN2C(=O)NC(C)(C)C2=O)cc1`, the B-score is 0.51 (inactive).

On to `Cc1cc(C)c(S(=O)(=O)NCC(c2ccc3c(c2)OCO3)N2CCOCC2)c(C)c1` (stereo not drawn), for which the B-score is -1.24 (inactive).

On to `COc1ccc(CCNc2cc(N3CCN(C(=O)c4ccccc4OC)CC3)ccc2[N+](=O)[O-])cc1OC`, for which the B-score was -0.2 (inactive).

In the case of `COc1c(C=O)c(CCN(C)C(=O)c2ccc(F)cc2)cc2c1OCO2`, the B-score was -4.35 (active).

`Nc1ccccc1SCc1cc([N+](=O)[O-])cc2c1OCOC2`: the B-score is -4.96 (active).

Regarding `O=C(c1ccc(OC2CCN(C/C=C/c3ccc(F)cc3)CC2)cc1)N1CCCCC1`, the B-score was -2.2 (inactive).

As for `CCc1ccc(-c2nn(-c3ccccc3)cc2CSC(=N)N)cc1`, the B-score was -10.6 (active).

Consider `C=CCNC(=S)/N=c1/ccccn1Cc1ccccc1`, for which the B-score is -6.6 (active).

As for `COc1cc(NC(=O)c2cccnc2SC)cc(OC)c1`, the B-score was -1.22 (inactive).

`CN(C)S(=O)(=O)c1cccc(C(=O)OCC(=O)N2CCCC2=O)c1`: the B-score is 0.88 (inactive).

As for `COc1cc(N)c(Cl)cc1C(=O)OCC(=O)c1ccc2c(c1)NC(=O)CO2`, the B-score was 0.6 (inactive).

Regarding `CC(C)CN(C(=O)COC(=O)c1ccc2ccccc2c1)c1c(N)n(Cc2ccccc2)c(=O)[nH]c1=O`, the B-score was 1.03 (inactive).

As for `COc1ccc(C(=O)Nc2ccccc2C(=O)N2CCN(c3ccccc3)CC2)cc1`, the B-score was 0.29 (inactive).

Turning to `O=C(Nc1ccc(S(=O)(=O)N2CCCCC2)cc1)C1CCN(C(=O)c2ccc(F)cc2)CC1`, the B-score was -0.97 (inactive).

For `COc1cccc(CC2(CO)CCCN(Cc3nc(-c4cccs4)oc3C)C2)c1` (stereo not drawn), the B-score was -0.22 (inactive).

Regarding `O=C(NCCC1CCCCN1S(=O)(=O)c1ccc(Cl)cc1)C(=O)NCc1ccco1` (stereo not drawn), the B-score is 0.39 (inactive).

In the case of `CCN(CC(=O)Nc1ccccc1C(F)(F)F)C(=O)CSCc1c(C)noc1C`, the B-score is -0.18 (inactive).

Turning to `Cc1ccc(C(=O)NNC(=O)C(C)Oc2ccc3ccccc3c2)o1` (stereo not drawn), the B-score is 0.32 (inactive).

For the compound `CCOC(=O)C(C)Sc1nnc(CSc2nc3nc(C)cc(C)n3n2)o1` (stereo not drawn), the B-score is 0.45 (inactive).

With `Cc1cc2oc3ccc(NCCC4CCCN4C)cc3c(=O)c2cc1C` (stereo not drawn), the B-score was -7.66 (active).

Turning to `O=C(CSc1nnc(-c2cccnc2)n1Cc1ccco1)c1ccc(Cl)c(Cl)c1`, the B-score is -0.81 (inactive).

For the compound `Cc1ccc(S(=O)(=O)N(Cc2cccc([N+](=O)[O-])c2)C(=O)N2CCN(C)CC2)cc1`, the B-score was 1.58 (inactive).

In the case of `CCOC(=O)N1CCN(C(=O)COc2ccc3oc4c(c3c2)CCCC4)CC1`, the B-score was 0.58 (inactive).

Regarding `Cc1ccc2nc(SCC(=O)Nc3cccc4ccccc34)nc(=O)n2c1`, the B-score was -0.81 (inactive).

On to `CC(C)(C)c1cc2cccnc2n1Cc1ccccc1`, for which the B-score was -3.38 (inactive).

With `O=C(CN1C(=O)c2ccccc2C1=O)NCc1ccc(C(=O)O)cc1`, the B-score is -0.03 (inactive).

Turning to `CSc1ccc(CN(C)CC(=O)NCc2ccc(F)cc2)cc1`, the B-score is -4.3 (active).

Consider `COc1ccccc1CN(C)C(=O)c1cc2ccccc2o1`, for which the B-score was -0.72 (inactive).

As to `CCN(CC)CCOC(=O)c1ccc(NC(=O)CNC(=O)c2ccccc2)cc1`, the B-score is 0.63 (inactive).

Turning to `COc1ccc(Nc2nnc(C)c3ccccc23)cc1`, the B-score was -0.1 (inactive).

For `Cc1ccc2nc(C)c3c(c2c1)N(c1ccccc1)CC3`, the B-score is -13.2 (active).

`COc1ccc(/C=N/NC(=O)c2cc(-c3cccc(C)c3)nc3ccccc23)cc1O`: the B-score was -0.5 (inactive).

As for `CCOc1ccc(NS(=O)(=O)c2ccc(C(=O)NCC(c3ccccc3OC)N3CCCC3)cc2)cc1` (stereo not drawn), the B-score was -0.36 (inactive).

`CC1C(=O)N2CCCc3cc(S(=O)(=O)NCc4ccc(F)cc4)cc1c32` (stereo not drawn): the B-score was -0.21 (inactive).

As to `CC12CN(Cc3ccccc3)CC(C)(CN(Cc3ccccc3)C1)C2=NO`, the B-score is -8.19 (active).

Regarding `C=CCc1cc(C)ccc1OCCCn1ccnc1`, the B-score was 0.46 (inactive).

Consider `CCCCCC(=O)N1CCN(S(=O)(=O)c2ccc3c(c2)OCCCO3)CC1`, for which the B-score was -1.7 (inactive).

On to `CCC(C(=O)OCCN(CC)CC)c1ccccc1` (stereo not drawn), for which the B-score was 0.4 (inactive).

As for `O=C(NN1CCOCC1)c1cccc(F)c1`, the B-score was 0.11 (inactive).

With `CCCOc1ccc(Cl)cc1Nc1nc(NCCO)nc(N2CCCC2)n1`, the B-score is 0.67 (inactive).

`Cc1ccc(S(=O)(=O)c2ccc(Oc3ccccc3)cc2)cc1`: the B-score is 1.97 (inactive).

For `FC(F)(F)c1ccc2c3n(nc2c1)CCN=C3c1ccc(Cl)cc1`, the B-score is 0.62 (inactive).

Regarding `COc1ccc2c(c1)C=CC1(O2)N(CCO)c2ccccc2C1(C)C` (stereo not drawn), the B-score is -6.82 (active).

Take `CN(C)CCOC1c2ccccc2-c2ccccc21`: the B-score was 0.04 (inactive).

As for `CCOc1cc(/C=N/NC(=O)c2cccc(S(=O)(=O)N3CCOCC3)c2)ccc1OCC(=O)N(C)C`, the B-score is 0 (inactive).

For the compound `CCN(CC)C(=O)CN(c1cccc([N+](=O)[O-])c1)S(=O)(=O)c1ccccc1`, the B-score is 1.08 (inactive).

For the compound `CC(C)(C)NCC(O)COc1cccc2[nH]c(=O)[nH]c12` (stereo not drawn), the B-score was 1.46 (inactive).

Take `O=c1[nH]c(/C=C/c2cccc(Br)c2)nc2ccccc12`: the B-score is 0.39 (inactive).

In the case of `O=C(CCNC(=O)Cn1ccc2ccccc2c1=O)NCCC1=CCCCC1`, the B-score was -0.38 (inactive).

With `CC1(C)NC(=O)N(CCCCSc2ccc(Cl)cc2)C1=O`, the B-score was -6.38 (active).
